The values that follow come from the supplement of paper PMC8183993.

Each structure is given as a SMILES string. Several values for one entry are separate records, joined by “and”; a condition that tells them apart may be missing. Equal values may be shown once. Where a name gives a salt, the structure may show the parent alone. ± gives the standard deviation of the averaged measurements. The full ranking holds about 3,100 compounds; the median of “mean cytoplasmic OPP incorporation (global translation) relative to DMSO” is about 100, and the lowest 2% start at about 56. Only a selection was taken, and the lowest values are over-represented in it overall.

For the test, the system named is U2OS. Briefly: mean cytoplasmic OPP incorporation (global translation) relative to DMSO (% of DMSO); higher = more protein synthesis. The note with it: 10 µM; 24 h. Here is the method: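 Primary image-based screen in U2OS cells: compounds at 10 uM for 24 h, then a 1 h o-propargyl-puromycin (OPP) pulse, click labelling, and high-throughput microscopy. Mean cytoplasmic OPP intensity and nuclei count were normalised to DMSO wells within each plate (DMSO = 100) and averaged over triplicate plates.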
As to `CC(C)C(=O)SCCCCCCC(=O)Nc1nc(-c2ccccc2)cs1`, the “mean cytoplasmic OPP incorporation” value was 117. As for `CCCCCCN(CCCCCC)C(=O)Cc1c(-c2ccc(Cl)cc2)[nH]c2ccc(Cl)cc12`, the “mean cytoplasmic OPP incorporation” value is 104. Under `Cc1ccc(CC2(O)CCN(CCOc3ccc(O)cc3)CC2)cc1` stands 108; under `COc1cc(C#N)ccc1S(=O)(=O)Nc1ccc2c(c1)cc(C)c(=O)n2C`, 109; under `COc1ccc(CCN(C)CCCOc2ccc(S(=O)(=O)c3c(C(C)C)c4ccccc4n3C)cc2)cc1OC`, 110.

In the case of `Clc1cc2c(NC3CCCC3)nnc(-c3ccncc3)c2cc1Cl`, the “mean cytoplasmic OPP incorporation” value amounted to 114. For the compound `Cc1cnc(Nc2ccc(OCCN3CCCC3)cc2)nc1Nc1cccc(S(=O)(=O)NC(C)(C)C)c1`, the “mean cytoplasmic OPP incorporation” value is 82.6 and 66.4. The figure for `CSc1cccc(Nc2ncc3cc(-c4c(Cl)cccc4Cl)c(=O)n(C)c3n2)c1` is 116. In the case of `CCN(CC)CCOc1ccc(Nc2ncc3cc(-c4c(Cl)cccc4Cl)c(=O)n(C)c3n2)cc1`, the “mean cytoplasmic OPP incorporation” value was 53.6.

For the compound `Cc1ccc(S(=O)(=O)C=CC#N)cc1`, the “mean cytoplasmic OPP incorporation” value was found to be 65.3.

Take `O=C1Nc2ccc(-c3cccnc3)cc2/C1=C/c1ccc[nH]1` [JAK3 Inhibitor VI]: the “mean cytoplasmic OPP incorporation” value was found to be 90. The figure for `N=C(N)c1ccc(N2CCN(C3CCN(CC(=O)O)CC3)CC2)cc1` is 99.3. Under `NC[C@H]1CC[C@H](C(=O)O)CC1` [Tranexamic acid] stands 47; under `NCC1CCC(C(=O)N[C@@H](Cc2ccccc2)C(=O)Nc2ccc(CC(=O)O)cc2)CC1` (some centres not stated), 97.5. As for `CC1(C)CCC(C)(C)c2cc(C(=O)Nc3ccc(C(=O)O)cc3)ccc21`, the “mean cytoplasmic OPP incorporation” value was 105 and 99.6. Under `CN(CCc1ccc(Cl)c(Cl)c1)CC(O)COc1ccc(NS(C)(=O)=O)cc1` (configuration not stated) stands 102 and 107; under `N#Cc1ccc(NC(=O)Nc2ccccc2Br)c2n[nH]nc12`, 104; under `Cc1nc(Nc2n[nH]c3c2CN(C(=O)N[C@H](CN(C)C)c2ccccc2)C3(C)C)c2sccc2n1`, 45.5.

In the case of `CC(C)CC(=O)Nc1n[nH]c2c1CN(C(=O)C1CCN(C)CC1)C2(C)C`, the “mean cytoplasmic OPP incorporation” value amounted to 65.9. In the case of `CSc1nc(NC2CCCC2)c([N+](=O)[O-])c(NC2CCCC2)n1`, the “mean cytoplasmic OPP incorporation” value was determined as 101. The figure for `COC(C)(C)CCCC(C)C/C=C/C(C)=C/C(=O)O` (configuration not stated) [Methoprene acid] is 99.2; for `CC(=O)OCOC(c1cc([N+](=O)[O-])ccc1Oc1ccc(Br)cc1)P(=O)(OCOC(C)=O)OCOC(C)=O` (configuration not stated) it is 101; for `CC(C)N1Cc2cc(S(C)(=O)=O)ccc2N(CCN2CC=C(c3c[nH]c4cc(F)ccc34)CC2)S1(=O)=O` it is 106. Consider `CC(C)[C@H]1c2ccc(F)cc2CC[C@@]1(CCN(C)CCCc1nc2ccccc2[nH]1)OC(=O)C1CC1` [NNC 55-0396 dihydrochloride], for which the “mean cytoplasmic OPP incorporation” value turned out to be 55.5. Under `COCC(=O)O[C@]1(CCN(C)CCCc2nc3ccccc3[nH]2)CCc2cc(F)ccc2[C@@H]1C(C)C` [Mibefradil dihydrochloride] stands 116; under `N#Cc1ccc(NCCNCC(=O)N2CCC[C@H]2C#N)nc1` [NVP DPP 728 dihydrochloride], 90.3; under `COc1ccc(CCN(C)CCCN2CCc3cc(OC)c(OC)cc3CC2=O)cc1OC` [Zatebradine hydrochloride], 107. Regarding `COc1cc(N)c(Cl)cc1C(=O)OCCCN1CCCCC1`, the “mean cytoplasmic OPP incorporation” value stood at 104. Under `O=C(O)c1ccc(N2C(=O)C(=Cc3ccccc3)SC2=S)cc1` stands 102; under `Cc1cc(-c2ccccc2)nnc1NCCN1CCOCC1` [Minaprine dihydrochloride], 99.4. The figure for `O=C(NCCN1CCOCC1)c1ccc(Cl)cc1` [Moclobemide] is 91.9; for `O=C1C(Cl)=C(NCCN2CCOCC2)C(=O)c2ncccc21` it is 31.

Consider `Cl/C(=C\n1cncn1)c1ccc(Cl)cc1Cl` [Loreclezole hydrochloride], for which the “mean cytoplasmic OPP incorporation” value amounted to 98.7.

In the case of `Cc1oc(S(=O)(=O)N2CCCCC2)cc1NC(=O)Nc1ccccc1`, the “mean cytoplasmic OPP incorporation” value is 102. For `O=C(NCCCCN1CCN(c2cccc(Cl)c2Cl)CC1)c1ccc2c(c1)Cc1ccccc1-2`, the “mean cytoplasmic OPP incorporation” value came to 107. Under `COc1ccccc1N1CCN(CCCCNC(=O)c2ccc3ccccc3c2)CC1` stands 112; under `Cc1cn(CCN2CCN(c3ccccc3-c3cc(C#N)cc(C(=O)NCCCN4CCCC4)c3)CC2)c2ccccc12`, 30.6. The figure for `CC(C)=CCC/C(C)=C/CC/C(C)=C/CSCC(=O)O` [Farnesylthioacetic acid] is 96.1; for `CSCC[C@H](NC=O)C(=O)N[C@@H](CC(=O)O)C(=O)NCC(=O)N[C@@H](CS)C(=O)N[C@@H](CCC(=O)O)C(=O)N[C@@H](CC(C)C)C(=O)O` it is 103; for `CC(=O)N1CCN(C)CC1` [1-Acetyl-4-methylpiperazine hydrochloride] it is 99.1. In the case of `Cc1ccc([N+](=O)[O-])cc1S(=O)(=O)N(C)C`, the “mean cytoplasmic OPP incorporation” value is 94.1. Consider `Cc1ccc([N+](=O)[O-])cc1S(=O)(=O)N(C)/N=C/c1cnc2ccc(Br)cn12`, for which the “mean cytoplasmic OPP incorporation” value was 44.3. In the case of `Cn1cccc1/C=C1\C(=O)NC(=O)c2ccccc21`, the “mean cytoplasmic OPP incorporation” value is 89.4. Under `CC(C)Oc1cc(Nc2nc(N[C@@H](C)c3ccc(F)cn3)ncc2Cl)n[nH]1` stands 110. With `Cc1cc(Nc2ncc(Cl)c(Nc3ccccc3S(=O)(=O)C(C)C)n2)c(OC(C)C)cc1C1CCNCC1` [Ceritinib (LDK378)], the “mean cytoplasmic OPP incorporation” value was 25.4.

Regarding `O=C1C(SCCO)=C(SCCO)C(=O)c2ccccc21`, the “mean cytoplasmic OPP incorporation” value is 71.3 and 55.3.

For the compound `O=C1c2ccccc2C(=O)c2c1ccc(O)c2O` [Alizarin], the “mean cytoplasmic OPP incorporation” value turned out to be 106. The figure for `O=C1c2ccccc2-c2nc3nonc3nc21` is 81.3; for `O=[N+]([O-])c1ccc(Oc2ccc(Br)cc2)c(C(O)P(=O)(O)O)c1` (configuration not stated) it is 95.9. Under `COC(=O)C(Cc1ccc(OCCn2c(=O)sc3cc(C(=O)c4ccccc4)ccc32)cc1)C(=O)OC` stands 105. On to `CC(=O)OC[C@H]1O[C@@H]([S-])[C@H](OC(C)=O)[C@@H](OC(C)=O)[C@@H]1OC(C)=O.CCP(CC)CC.[Au+]` [Auranofin], for which the “mean cytoplasmic OPP incorporation” value worked out at 10.4. The figure for `CCCCc1nc2ccn(Cc3cccs3)c(=O)c2n1Cc1ccc(-c2ccccc2-c2nn[nH]n2)cc1` is 104; for `COc1cc(-c2cn(C)c(=O)c3cnccc23)c(OC)cc1CN(C)C` it is 95.8.

Regarding `c1ccc(-c2n[nH]c3c2oc2ccccc23)cc1`, the “mean cytoplasmic OPP incorporation” value came out at 87.3. The figure for `O=C1NC(=O)/C(=C/c2ccc3nccc(-c4ccncc4)c3c2)S1` is 90.1; for `Cc1[nH]c(=O)c(C#N)cc1-c1ccncc1` [Milrinone] it is 94.4; for `O=C1NCCc2[nH]c(-c3ccncc3)cc21` it is 49.9 ± 13.
